In PubChem BioAssay (EPA / NIEHS) one finds outcome and AC50 data, which are given here for 9 molecules.

Structures are written as SMILES. Calls of active or inactive are those of the source. Rule for the calls: active = hit-call score of the fitted dose curve at least 0.9, where 1 is the maximum; inactive = score below 0.9.

For orientation: AC50 means the concentration giving half of the maximal activity seen.

The target of assay [1] is Bile acid receptor (Homo sapiens) (UniProt Q96RI1). Briefly: ATG_IR1_CIS: Attagene CIS-FACTORIAL HepG2 Assay for human Nuclear Receptor Subfamily 1 Group H Member 4 (NR1H4), IR1 submotif (AID 2282946). The settings on record: IR1 reporter transcription, actives raise or lower the signal. In short, it runs like this: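 HepG2 cells transiently transfected with multiplexed cis-element reporter units read endogenous transcription factor activity. After 24 h compound exposure, reporter mRNA was quantified by RT-PCR, fluorescent labelling, HpaI digestion and capillary electrophoresis; bidirectional fitting versus DMSO baseline.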
Chain of Bile acid receptor (Homo sapiens) (Q96RI1 whole entry, looked up): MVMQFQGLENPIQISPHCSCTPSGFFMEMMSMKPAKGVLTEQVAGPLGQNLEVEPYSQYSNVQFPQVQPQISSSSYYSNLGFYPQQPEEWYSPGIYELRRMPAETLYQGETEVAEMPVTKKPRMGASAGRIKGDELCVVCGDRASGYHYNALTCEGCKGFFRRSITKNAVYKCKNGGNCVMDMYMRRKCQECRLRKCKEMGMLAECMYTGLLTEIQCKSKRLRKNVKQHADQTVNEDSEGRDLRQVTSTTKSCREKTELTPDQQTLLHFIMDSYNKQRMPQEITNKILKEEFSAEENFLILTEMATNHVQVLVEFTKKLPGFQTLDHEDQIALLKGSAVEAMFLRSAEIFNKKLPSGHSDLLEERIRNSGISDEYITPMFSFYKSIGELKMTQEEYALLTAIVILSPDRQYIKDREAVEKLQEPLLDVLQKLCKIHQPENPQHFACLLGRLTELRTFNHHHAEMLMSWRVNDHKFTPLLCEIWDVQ

The nature of assay [2]: ATG_ISRE_CIS: Attagene CIS-FACTORIAL HepG2 Assay for human Interferon Regulatory Factor 1 (IRF1) binding to an Interferon-Stimulated Response Element (ISRE) (AID 2282948). The settings on record: HepG2 ISRE cis-reporter (Attagene), mRNA transcription readout; actives raise or lower the signal. In short, it runs like this:
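Read-out: fluorescent RT-PCR products resolved by capillary electrophoresis, reporting endogenous transcription factor activity via ISRE-driven reporter mRNA in transfected HepG2 cells dosed for 24 h; gain or loss fitted relative to DMSO.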

The nature of assay [3]: ATG_M_32_CIS: Attagene CIS-FACTORIAL HepG2 Assay for M32 Transcription Factor (Internal Marker) (AID 2282949).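 Note: background control marker of the multiplexed CIS panel rather than a real target.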 Particulars: HepG2 Attagene cis-factorial M32 reporter, mRNA; actives raise or lower the signal. The method, boiled down:
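HepG2 transfectants (cis-regulated reporter transcription units) dosed 24 h. Reporter mRNA by RT-PCR plus CE, analysed as gain or loss relative to DMSO.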

Assay [4] in a line: ATG_M_06_CIS: Attagene CIS-FACTORIAL HepG2 Assay for M06 Transcription Factor (Internal Marker) (AID 2282950). Particulars: HepG2 Attagene CIS-FACTORIAL M06 internal marker reporter; actives raise or lower the signal. In short, it runs like this: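 Fluorescence-labelled RT-PCR products from cis-promoter reporter units, cut with HpaI and resolved by capillary electrophoresis, give the signal. Cells are human HepG2, dosed for 24 h. Serves as background control, fitted relative to DMSO.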

Assay [5] has as its target Hypoxia-inducible factor 1-alpha (Homo sapiens) (UniProt Q16665). Briefly: ATG_HIF1a_CIS: Attagene CIS-FACTORIAL HepG2 Assay for human Hypoxia Inducible Factor 1 (HIF1A) (AID 2282951). Particulars: HepG2 Attagene cis-factorial HIF1a reporter transcription; actives raise or lower the signal. In short, it runs like this:
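HepG2, transient cis-reporter library, 24 h dosing. RNA → RT (oligo dT) → PCR → 6-FAM primer extension → HpaI → CE. Bidirectional curve fit vs DMSO.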

In assay [6] the target is Hepatocyte nuclear factor 6 (Homo sapiens) (UniProt Q9UBC0). Briefly: ATG_HNF6_CIS: Attagene CIS-FACTORIAL HepG2 Assay for human Hepatocyte Nuclear Factor 6 (HNF6) (AID 2282952). The settings on record: HepG2 Attagene cis-factorial HNF6 reporter transcription; actives raise or lower the signal. In short, it runs like this: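 Endogenous transcription factor activity in human HepG2 liver cells was captured through cis-regulated reporter constructs. After 24 h treatment, reporter mRNA was measured by RT-PCR with capillary electrophoresis, and activity was fitted in both directions relative to DMSO.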
Chain of Hepatocyte nuclear factor 6 (Homo sapiens) (Q9UBC0 whole entry, looked up): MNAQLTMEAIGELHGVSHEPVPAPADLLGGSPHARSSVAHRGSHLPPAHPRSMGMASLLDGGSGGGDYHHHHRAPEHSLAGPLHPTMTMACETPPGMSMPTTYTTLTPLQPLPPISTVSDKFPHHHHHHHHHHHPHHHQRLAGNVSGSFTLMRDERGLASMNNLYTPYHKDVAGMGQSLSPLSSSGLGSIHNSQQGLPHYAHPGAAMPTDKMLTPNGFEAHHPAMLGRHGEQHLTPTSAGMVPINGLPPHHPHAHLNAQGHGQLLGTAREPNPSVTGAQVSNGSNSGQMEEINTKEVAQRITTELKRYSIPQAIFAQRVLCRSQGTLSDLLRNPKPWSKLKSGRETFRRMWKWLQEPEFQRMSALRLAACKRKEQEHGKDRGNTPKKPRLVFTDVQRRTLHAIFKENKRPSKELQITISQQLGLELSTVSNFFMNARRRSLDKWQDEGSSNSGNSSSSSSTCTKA

Assay [7] has as its target Heat shock factor protein 1 (Homo sapiens) (UniProt Q00613). Briefly: ATG_HSE_CIS: Attagene CIS-FACTORIAL HepG2 Assay for human Heat Shock Transcription Factor 1 (HSE) (AID 2282953). Particulars: HepG2 HSE cis-reporter, Attagene RNA transcription; actives raise or lower the signal. In short, it runs like this: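 After a 24 h incubation with test chemical, transfected HepG2 cells were harvested for RNA; reporter transcripts were measured by RT-PCR and capillary electrophoresis. Values reflect gain or loss of signal relative to DMSO.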

A short description of assay [8]: ATG_MRE_CIS: Attagene CIS-FACTORIAL HepG2 Assay for human Metal Responsive Element (MRE) (AID 2282954). Particulars: HepG2 MRE cis-reporter transcription, Attagene multiplex; actives raise or lower the signal. In short, it runs like this:
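Endogenous MRE-dependent transcription read as reporter mRNA in transiently transfected human HepG2 cells at 24 h. RNA reverse-transcribed, PCR-amplified, labelled and resolved by capillary electrophoresis; gain or loss relative to DMSO.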

For assay [9], the target named is Paired box protein Pax-6 (Homo sapiens) (UniProt P26367). Put plainly: ATG_Pax6_CIS: Attagene CIS-FACTORIAL HepG2 Assay for human Paired Box 6 (PAX6) (AID 2282956). Particulars: HepG2 CIS-FACTORIAL PAX6 reporter transcription, RNA readout; actives raise or lower the signal. In short, it runs like this:
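Readout: reporter transcript fluorescence after RT-PCR and capillary electrophoresis. Cells: HepG2, transiently transfected with cis-regulated MRTUs. Exposure 24 h. Gain or loss of signal fitted bidirectionally relative to DMSO.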

Assay [10] in a line: ATG_PXRE_CIS: Attagene CIS-FACTORIAL HepG2 Assay for human Pregnane X Receptor Element (PXRE) (AID 2282957). The settings on record: HepG2 Attagene CIS-FACTORIAL PXRE reporter, mRNA; actives raise or lower the signal. The method, boiled down:
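Endogenous transcription factor activity in HepG2 was gauged through induction of reporter mRNA driven by a cis-regulating promoter element, sampled 24 h post-treatment. Activity was fitted in both directions against DMSO negative control.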

The nature of assay [11]: ATG_RORE_CIS: Attagene CIS-FACTORIAL HepG2 Assay for human RAR-related Orphan Receptor Element (RORE) (AID 2282959). The settings on record: HepG2 Attagene cis-factorial RORE reporter, mRNA; actives raise or lower the signal. In short, it runs like this: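 Multiplexed reporter assay measuring mRNA induction from a cis promoter element in transiently transfected HepG2 cells after 24 h treatment. Detection via RT-PCR and capillary electrophoresis fluorescence; DMSO serves as baseline.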

Assay [12] is described as follows: ATG_Sox_CIS: Attagene CIS-FACTORIAL HepG2 Assay for human SRY-box transcription factor (SOX) (AID 2282960). Particulars: HepG2 Attagene cis-factorial SOX reporter, mRNA; actives raise or lower the signal. The method, boiled down:
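Cells were transfected with reporter constructs under cis-regulatory promoters, then exposed to chemicals for 24 h. Reporter transcripts were quantified by fluorescence after RT-PCR and capillary electrophoresis; activity was fitted in both directions against DMSO.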

Assay [13] deals with Transcription factor Sp1 (Homo sapiens) (UniProt P08047). Put plainly: ATG_Sp1_CIS: Attagene CIS-FACTORIAL HepG2 Assay for human Specificity Protein 1 (Sp1) (AID 2282961). Particulars: HepG2 Sp1 cis-reporter transcription, actives raise or lower the signal. The method, boiled down:
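Measures mRNA induction of an Sp1-linked reporter in HepG2 cells 24 h post-dosing. Multiplexed reporters read by RT-PCR and capillary electrophoresis; DMSO serves as negative control and baseline.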

Assay [14] can be described thus: ATG_SREBP_CIS: Attagene CIS-FACTORIAL HepG2 Assay for human Sterol Regulatory Element Binding (SREBP) (AID 2282962). Particulars: HepG2 Attagene cis-factorial SREBP reporter, mRNA; actives raise or lower the signal. In short, it runs like this: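 Readout: fluorescent reporter-transcript peaks resolved by capillary electrophoresis after RT-PCR. Cells were human HepG2 carrying transfected cis-promoter reporter constructs, dosed for 24 h. Gain or loss of signal was fitted against DMSO controls.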

Assay [15] is described as follows: ATG_TCF_b_cat_CIS: Attagene CIS-FACTORIAL HepG2 Assay for human T-Cell-Factor with beta-catenin (TCF/b-cat) (AID 2282965). The settings on record: HepG2 TCF/beta-catenin cis-reporter transcription, actives raise or lower the signal. The method, boiled down:
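Endogenous transcription factor activity is captured through cis-promoter reporter constructs transiently introduced into human HepG2 liver cells. Induced reporter mRNA is measured after 24 h and fitted bidirectionally relative to DMSO.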

Assay [16] can be described thus: ATG_PPRE_CIS: Attagene CIS-FACTORIAL HepG2 Assay for human Peroxisome Proliferator-activated Response Element (PPRE) (AID 2282958). Particulars: HepG2 PPRE cis-element reporter, Attagene transcription factor profiling; actives raise or lower the signal. In short, it runs like this:
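Transcript-level reporter induction in transfected HepG2 cells after 24 h chemical exposure, quantified by fluorescence from RT-PCR products separated by capillary electrophoresis.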

Assay [17] is described as follows: ATG_TA_CIS: Attagene CIS-FACTORIAL HepG2 Assay for human TA Basal Promoter (AID 2282964). Particulars: HepG2 Attagene CIS-factorial TA basal promoter reporter; actives raise or lower the signal. In short, it runs like this:
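Multiplexed mRNA reporter assay, HepG2, 24 h. Reporter cDNA amplified, 6-FAM primer-extended, HpaI-cut, CE-sized; DMSO = negative control and baseline.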

A short description of assay [18]: ATG_PBREM_CIS: Attagene CIS-FACTORIAL HepG2 Assay for human Phenobarbital-responsive Enhancer Module (PBREM) (AID 2282955). The settings on record: HepG2 PBREM cis-reporter, Attagene multiplexed transcription; actives raise or lower the signal. The method, boiled down: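 HepG2, transient MRTU transfection, 24 h dosing; RNA → oligo(dT) RT → PCR → 6-FAM extension → HpaI → CE. Bidirectional fit vs DMSO.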

The target of assay [19] is Signal transducer and activator of transcription 3 (Homo sapiens) (UniProt P40763). Briefly: ATG_STAT3_CIS: Attagene CIS-FACTORIAL HepG2 Assay for human Signal Transducer and Activator of Transcription 3 (STAT3) (AID 2282963). The settings on record: HepG2, Attagene cis-factorial STAT3 reporter transcription; actives raise or lower the signal. In short, it runs like this:
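Readout is reporter transcript quantified by RT-PCR and capillary electrophoresis, with 6-FAM primer extension and HpaI digestion. Total RNA is taken 24 h after dosing transiently transfected HepG2 carrying cis-regulated reporter units. Bidirectional fit against DMSO.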

Chain of Paired box protein Pax-6 (Homo sapiens) (P26367 whole entry, looked up): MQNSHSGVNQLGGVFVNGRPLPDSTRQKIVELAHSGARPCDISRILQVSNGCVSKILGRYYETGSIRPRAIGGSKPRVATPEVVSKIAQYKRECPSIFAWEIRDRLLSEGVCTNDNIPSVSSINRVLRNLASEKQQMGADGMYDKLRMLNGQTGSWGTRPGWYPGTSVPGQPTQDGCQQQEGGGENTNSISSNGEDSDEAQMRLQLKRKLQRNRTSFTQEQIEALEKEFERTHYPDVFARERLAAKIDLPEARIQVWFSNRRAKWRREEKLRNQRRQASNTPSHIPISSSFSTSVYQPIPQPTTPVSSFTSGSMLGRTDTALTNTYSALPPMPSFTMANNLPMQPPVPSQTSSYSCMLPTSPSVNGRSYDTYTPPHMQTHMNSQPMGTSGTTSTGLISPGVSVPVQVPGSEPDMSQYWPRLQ
Chain of Transcription factor Sp1 (Homo sapiens) (P08047 whole entry, looked up): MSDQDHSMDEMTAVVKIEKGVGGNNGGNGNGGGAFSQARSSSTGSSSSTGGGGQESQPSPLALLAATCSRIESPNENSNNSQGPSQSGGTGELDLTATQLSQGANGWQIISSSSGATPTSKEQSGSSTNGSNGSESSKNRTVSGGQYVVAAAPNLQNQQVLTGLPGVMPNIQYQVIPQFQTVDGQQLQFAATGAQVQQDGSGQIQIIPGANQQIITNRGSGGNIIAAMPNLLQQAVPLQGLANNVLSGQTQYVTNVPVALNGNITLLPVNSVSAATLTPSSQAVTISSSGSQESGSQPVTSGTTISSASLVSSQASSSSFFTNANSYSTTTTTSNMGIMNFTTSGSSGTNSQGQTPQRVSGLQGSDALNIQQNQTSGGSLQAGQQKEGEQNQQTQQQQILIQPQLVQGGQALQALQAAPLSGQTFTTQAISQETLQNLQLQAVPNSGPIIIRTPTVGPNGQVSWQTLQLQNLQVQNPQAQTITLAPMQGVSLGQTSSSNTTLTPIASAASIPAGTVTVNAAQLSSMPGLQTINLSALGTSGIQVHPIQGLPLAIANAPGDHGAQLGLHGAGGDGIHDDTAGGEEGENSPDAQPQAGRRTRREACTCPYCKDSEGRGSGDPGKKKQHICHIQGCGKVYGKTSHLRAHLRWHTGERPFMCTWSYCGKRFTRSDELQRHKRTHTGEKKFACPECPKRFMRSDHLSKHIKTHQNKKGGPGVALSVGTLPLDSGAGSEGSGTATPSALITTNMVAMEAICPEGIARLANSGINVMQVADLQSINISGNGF
Chain of Signal transducer and activator of transcription 3 (Homo sapiens) (P40763 whole entry, looked up): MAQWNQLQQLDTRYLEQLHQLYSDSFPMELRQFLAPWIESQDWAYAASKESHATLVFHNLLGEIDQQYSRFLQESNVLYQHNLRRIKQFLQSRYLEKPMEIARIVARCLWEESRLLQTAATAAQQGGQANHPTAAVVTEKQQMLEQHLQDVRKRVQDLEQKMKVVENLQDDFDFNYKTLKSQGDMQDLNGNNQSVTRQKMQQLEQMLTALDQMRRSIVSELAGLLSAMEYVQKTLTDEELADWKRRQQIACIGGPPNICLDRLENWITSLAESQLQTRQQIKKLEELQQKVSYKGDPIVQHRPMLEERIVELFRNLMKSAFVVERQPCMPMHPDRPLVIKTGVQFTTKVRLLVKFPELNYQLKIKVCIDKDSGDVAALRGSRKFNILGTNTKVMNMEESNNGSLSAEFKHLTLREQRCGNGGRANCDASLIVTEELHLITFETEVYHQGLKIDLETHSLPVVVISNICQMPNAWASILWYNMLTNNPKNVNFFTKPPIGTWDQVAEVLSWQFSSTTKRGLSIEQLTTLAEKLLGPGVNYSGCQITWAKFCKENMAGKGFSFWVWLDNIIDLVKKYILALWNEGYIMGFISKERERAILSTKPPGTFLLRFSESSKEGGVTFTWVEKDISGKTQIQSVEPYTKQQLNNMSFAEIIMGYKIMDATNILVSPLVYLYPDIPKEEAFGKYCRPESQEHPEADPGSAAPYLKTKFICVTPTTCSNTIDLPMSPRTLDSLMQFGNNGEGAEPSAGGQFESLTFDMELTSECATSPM
Chain of Heat shock factor protein 1 (Homo sapiens) (Q00613 whole entry, looked up): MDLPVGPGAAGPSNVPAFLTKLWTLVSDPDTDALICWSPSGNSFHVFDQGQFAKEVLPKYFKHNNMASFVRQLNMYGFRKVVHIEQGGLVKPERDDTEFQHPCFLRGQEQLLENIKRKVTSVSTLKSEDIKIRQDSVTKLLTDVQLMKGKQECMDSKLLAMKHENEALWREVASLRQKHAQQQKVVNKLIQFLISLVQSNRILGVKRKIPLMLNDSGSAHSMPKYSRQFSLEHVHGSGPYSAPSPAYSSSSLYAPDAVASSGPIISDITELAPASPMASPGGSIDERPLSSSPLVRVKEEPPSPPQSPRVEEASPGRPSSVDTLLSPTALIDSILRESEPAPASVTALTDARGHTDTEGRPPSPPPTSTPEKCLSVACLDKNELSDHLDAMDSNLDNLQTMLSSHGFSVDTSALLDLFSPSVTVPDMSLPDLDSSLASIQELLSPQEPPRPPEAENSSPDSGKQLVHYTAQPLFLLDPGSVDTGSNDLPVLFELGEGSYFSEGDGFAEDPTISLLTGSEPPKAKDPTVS
Chain of Hypoxia-inducible factor 1-alpha (Homo sapiens) (Q16665 whole entry, looked up): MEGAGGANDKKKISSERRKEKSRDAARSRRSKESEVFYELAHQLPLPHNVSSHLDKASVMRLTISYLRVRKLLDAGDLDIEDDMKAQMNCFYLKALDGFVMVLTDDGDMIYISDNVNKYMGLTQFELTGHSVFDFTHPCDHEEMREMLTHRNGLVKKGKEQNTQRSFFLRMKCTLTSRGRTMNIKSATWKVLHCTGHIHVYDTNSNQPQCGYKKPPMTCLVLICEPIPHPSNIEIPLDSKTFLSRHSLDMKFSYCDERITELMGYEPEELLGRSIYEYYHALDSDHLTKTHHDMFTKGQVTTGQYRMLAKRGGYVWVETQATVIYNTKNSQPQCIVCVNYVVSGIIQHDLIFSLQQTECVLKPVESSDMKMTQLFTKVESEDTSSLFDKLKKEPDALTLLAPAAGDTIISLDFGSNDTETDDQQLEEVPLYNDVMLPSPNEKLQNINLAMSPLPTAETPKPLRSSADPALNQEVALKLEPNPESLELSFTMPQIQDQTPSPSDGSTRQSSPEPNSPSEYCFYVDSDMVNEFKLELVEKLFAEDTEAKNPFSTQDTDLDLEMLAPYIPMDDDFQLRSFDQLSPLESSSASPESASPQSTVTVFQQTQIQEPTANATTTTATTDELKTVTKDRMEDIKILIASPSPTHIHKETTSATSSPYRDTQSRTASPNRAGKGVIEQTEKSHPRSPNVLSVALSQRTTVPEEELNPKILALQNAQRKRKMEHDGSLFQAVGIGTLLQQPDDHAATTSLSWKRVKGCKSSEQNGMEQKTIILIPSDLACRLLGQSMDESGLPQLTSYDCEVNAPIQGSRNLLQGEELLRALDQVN

`OCCOCCN1CCN(C2=Nc3ccccc3Sc3ccccc32)CC1`: the molecule was classed as inactive in assay [1], in assay [3], in assay [4], in assay [5], in assay [6] and in assay [7]. Moreover, the molecule was called inactive in assay [9], in [11], in [12], in [13], in [14] and in [15]. Moreover, the values for the AC50 in assay [2], in assay [8] and in assay [10] were 152 µM (active), 71.7 µM (active) and 7.41 µM (active), respectively.

As to `COc1cc(C(C)C)ccc1C`, the molecule was classed as inactive in [1], in assay [2], in assay [3], in assay [4], in [7] and in assay [8]. Moreover, the call in assay [9], in assay [10], in [16], in assay [11], in assay [12] and in assay [13] was inactive. Also, the molecule was classed as inactive in assay [14], in assay [17] and in assay [15].

In the case of `CCCCCCCCCCCC(=O)OC[C@@H](O)[C@H]1OC[C@H](O)[C@H]1O`, the outcome in assay [1], in assay [2], in assay [3], in [4], in assay [6] and in assay [7] was inactive. Further, the molecule was called inactive in [8], in assay [18], in [9], in [10], in assay [16] and in assay [11]. For the same molecule, the call in [12], in [13], in assay [14], in [19], in assay [17] and in assay [15] was inactive.

Take `CCOC(=O)CCc1ccccc1`: the molecule was called inactive in assay [1], in assay [2], in [3], in [4], in [5] and in assay [6]. Besides, the call in [7], in assay [8], in [10], in assay [11], in assay [13] and in assay [14] was inactive. Further, the result in [17] and in assay [15] was inactive.

For `CC(C)(C)c1ccc(C(=O)O)cc1`, the result in assay [1], in [2], in assay [4], in assay [5], in assay [6] and in assay [7] was inactive. Moreover, the molecule was called inactive in assay [8], in assay [9], in assay [10], in assay [16], in assay [11] and in assay [13]. Besides, the result in [14], in assay [19], in assay [17] and in assay [15] was inactive.

Take `Cc1ccc(C)o1`: the molecule was classed as inactive in assay [1], in [2], in assay [3], in [4], in assay [5] and in assay [6]. Moreover, the call in assay [8], in assay [18], in assay [9], in assay [10], in assay [16] and in [11] was inactive. Also, the call in assay [12], in assay [13], in assay [14], in [17] and in assay [15] was inactive.

For `CC(=O)C(C)O` (stereo not given), the result in assay [1], in assay [2], in assay [3], in [4], in assay [5] and in assay [6] was inactive. The molecule was classed as inactive in assay [7], in assay [8], in [18], in assay [10], in assay [16] and in assay [11]. Further, the molecule was classed as inactive in assay [12], in assay [13], in assay [14], in [17] and in assay [15].

Turning to `CCCCCC(=O)CC`, the molecule was called inactive in assay [1], in assay [2], in [3], in assay [5], in assay [6] and in assay [7]. Also, the result in [8], in [18], in [9], in assay [16], in [11] and in [12] was inactive. Also, the result in [13], in assay [14], in [19], in [17] and in assay [15] was inactive. For the same molecule, the concentration at half-maximal activity (AC50) in [10] was 33.4 µM (active).

Regarding `O=C(O)CCCCCCCCC(=O)O`, the outcome in [1], in assay [2], in assay [3], in assay [4], in assay [5] and in assay [6] was inactive. The molecule was classed as inactive in assay [8], in [9], in assay [10], in [16], in assay [11] and in [12]. Moreover, the result in assay [13], in [14] and in assay [15] was inactive.
